Bioassay records as filed in PubChem BioAssay.
TDP1 cell noCPT: qHTS for Inhibitors of human tyrosyl-DNA phosphodiesterase 1 (TDP1): qHTS in cells in absence of CPT | DT40 Tdp1-/- hTDP1 cells, no CPT, ATP luminescence, 48 h | Potency, µM (top dose mostly 46.2 µM), actives largely listed as inhibitors | 420,000 tested, 15% active | AID 686978, 2013; also: nearly all actives have a fitted effect of over 55% in size
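Luminescent ATP content (CellTiter-Glo) served as the growth readout. Knockout chicken DT40 cells expressing human TDP1 were exposed to compounds without camptothecin for a minimum 48 hr at 37 °C.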
HT1080-NT tox: kills 2HG-producing HT-1080-NT fibrosarcoma cells; HT-1080-NT fibrosarcoma viability, CellTiter-Glo ATP luminescence, 48 h; Potency, µM (highest dose often 46.1 µM), usual class: cytotoxic; 360,000 tested, 1.6% active;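 also: NT is the 2HG producing partner of a matched IDH1 knockdown line; nearly all actives have a fitted effect of over 55% in size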
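Compounds were tested in concentration-response format on HT-1080-NT cells for 48 hours at 37 degrees C. Cell viability came from CellTiter-Glo luminescence; curves were classified by r2, response magnitude and activity.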
IL1B secr inh: inflammasome signaling inhibition, IL-1 beta readout | AID 743279 | activity change, % at 57.5 µM | 360,000 tested, 4.7% active | THP-1 LPS/ATP IL-1B secretion, AlphaLISA, 16 h; active compounds read low; in the data active = activity change below about -50%; inconclusive = mostly about -30% to -49%
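THP-1 cells pretreated 1 hr with compounds (up to 57.5 uM final), then stimulated with LPS (250 ng/mL final) plus ATP (1.25 mM final); secreted IL-1B measured by AlphaLISA after 16 hr, decreased signal indicating inhibition.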
DT40 TDP1 CPT: growth inhibition of DT40 Tdp1-/-;hTDP1 cells with camptothecin (screen for TDP1 inhibitors) | chicken DT40 Tdp1-/-;hTDP1 cells + 20 nM CPT, ATP luminescence, 48 h | Potency, µM (series often up to 46.2 µM), actives largely listed as inhibitors | 420,000 tested, 12% active; also: nearly all actives have a fitted effect of over 55% in size
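Chicken DT40 Tdp1-/- cells stably complemented with human TDP1 were seeded at 400 cells/well in medium containing 20 nM camptothecin, exposed to pin-transferred compounds, and grown at 37 °C for at least 48 hr. Viability was read as ATP luminescence.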
HT1080 IDH1KD tx: HT-1080 IDH1 knockdown cell toxicity (counter line); HT-1080 IDH1 knockdown viability, ATP luminescence, 48 h; 360,000 tested, 2% active; Potency, µM (top dose mostly 46.1 µM), hits mostly cytotoxic; AID 686971
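Cytotoxicity counter-line: IDH1KD HT-1080, 48 h, CellTiter-Glo. Curves classed by r2, magnitude and activity.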
Each line names hits and unclear results; the compound was inactive in the other large screens. Compounds with a hit are over-represented: about 19% of the library has one in this group of screens. Unless noted, calls follow the shape of the dose curve; as a rule, active = well fitted curve in the direction sought with a large enough effect; inconclusive = small, poorly fitted or top-dose-only effect, or another doubt; inactive = no such curve, though single readings can be large; an effect the other way counts as inactive or inconclusive.

O=C(Cn1nc2c(cc1=O)CCCC2)NCc1ccc(Cl)cc1	TDP1 cell noCPT 18µM, DT40 TDP1 CPT 16µM (no result: HT1080-NT tox, IL1B secr inh, HT1080 IDH1KD tx)
O=C1OC[C@@H]2CCCN2C(=O)[C@@H](CC(=O)N(CCO)Cc2ccccc2)C/C=C\C[C@@H]1Cc1ccc(F)cc1	TDP1 cell noCPT inconclusive, IL1B secr inh inconclusive, DT40 TDP1 CPT 23.1µM
Cc1c(CC(=O)NCCc2ccccc2F)c(=O)oc2c(C)c3occ(C(C)(C)C)c3cc12	TDP1 cell noCPT 16.4µM, DT40 TDP1 CPT 13µM (no result: HT1080-NT tox, IL1B secr inh, HT1080 IDH1KD tx)
Cn1c(N2CCN(C(=O)Nc3ccc(F)cc3)CC2)nc2ccccc21	none
CCC(C)NC(=O)CSc1nc2n[nH]c(C)c2c(=N)n1-c1ccc(OC)cc1 (stereo not given)	TDP1 cell noCPT 18µM, DT40 TDP1 CPT 16µM
NC(=S)NN=C1CCSCC1	none
Cc1cc(Nc2cccc(Cl)c2)nc(-c2ccccc2O)n1	TDP1 cell noCPT inconclusive, IL1B secr inh inconclusive, DT40 TDP1 CPT 29µM, HT1080 IDH1KD tx inconclusive
Cc1cccc(/C=N/NC(=O)c2cc3c(s2)-c2ccccc2CC3)c1	TDP1 cell noCPT 15µM, HT1080-NT tox inconclusive, DT40 TDP1 CPT 16µM, HT1080 IDH1KD tx inconclusive
COc1cc(/C=C/C(=O)c2cccs2)cc(OC)c1OC	TDP1 cell noCPT 1.5µM, DT40 TDP1 CPT 3.8µM (no result: HT1080-NT tox, IL1B secr inh, HT1080 IDH1KD tx)
COc1cc(CCC(=O)OCC(=O)Nc2ccccc2C(C)C)cc(OC)c1OC	none
COc1ccccc1NC(=O)Cc1nnc(SCC(=O)c2ccccc2)n1C	none
CNC(=O)C[C@H]1C(=O)N(c2ccc(Br)cc2)C[C@@H]1C	none
Cc1oc2cc3oc(=O)c(CCC(=O)NCCN4CCOCC4)c(C)c3cc2c1C	TDP1 cell noCPT inconclusive, IL1B secr inh inconclusive, DT40 TDP1 CPT 20.6µM
CCOC(=O)c1sc(/S(C)=N\S(=O)(=O)c2cccc(Cl)c2)c2c1CCC=C2 (stereo not given)	TDP1 cell noCPT 16µM, DT40 TDP1 CPT inconclusive
CCC1=NN=C(c2ccc(F)cc2)C(c2c[nH]c3ccccc23)N1O (stereo not given)	TDP1 cell noCPT inconclusive
CSCCC(NS(=O)(=O)c1ccccc1F)C(=O)N1CCCCCCC1 (stereo not given)	DT40 TDP1 CPT inconclusive
COc1ccc(-c2onc(C)c2-c2ccccc2)c(O)c1	TDP1 cell noCPT 18µM, HT1080-NT tox inconclusive, DT40 TDP1 CPT inconclusive, HT1080 IDH1KD tx 16µM
CC(=O)N1Cc2cc(C(=O)NCC(F)(F)F)nc(-c3cccc(-c4cc5ccccc5o4)c3)c2[C@H]1CCO	DT40 TDP1 CPT inconclusive
Cc1ccc(SCCNC(=O)c2ccc(C)c(S(=O)(=O)Nc3ccccc3C)c2)cc1	TDP1 cell noCPT 22µM, HT1080-NT tox inconclusive, IL1B secr inh -67, DT40 TDP1 CPT inconclusive, HT1080 IDH1KD tx inconclusive
CCOC(=O)C1CCCN(C(=O)c2cc(-c3ccccc3)cs2)CC1 (stereo not given)	TDP1 cell noCPT inconclusive, DT40 TDP1 CPT inconclusive
COc1ccc(CC(=O)NCC(c2cccs2)S(=O)(=O)c2ccc(C)cc2)cc1 (stereo not given)	TDP1 cell noCPT 26µM, DT40 TDP1 CPT inconclusive (no result: HT1080-NT tox, IL1B secr inh, HT1080 IDH1KD tx)
O=C(NCCn1cc(SCC(=O)N2CCOCC2)c2ccccc21)c1c(F)cccc1F	TDP1 cell noCPT inconclusive, DT40 TDP1 CPT inconclusive
CCCCCSc1nnc2c(n1)OC(c1ccc(C)s1)N(C(C)=O)c1ccccc1-2 (stereo not given)	TDP1 cell noCPT 8.2µM, DT40 TDP1 CPT 18.4µM (no result: HT1080-NT tox, IL1B secr inh, HT1080 IDH1KD tx)
C[C@H](CO)N1C[C@H](C)[C@@H](CN(C)Cc2ccc(Cl)c(Cl)c2)OCCCC[C@H](C)Oc2ccc(NC(=O)CCC(F)(F)F)cc2C1=O	TDP1 cell noCPT 14.6µM, DT40 TDP1 CPT 23.1µM, HT1080 IDH1KD tx inconclusive
Clc1ccc(-c2nnn3c2nc(N2CCCCC2)c2ccccc23)cc1	none (no result: HT1080-NT tox, IL1B secr inh, HT1080 IDH1KD tx)
CCOc1ccccc1NC(=O)COc1coc(CN2CCc3ccccc32)cc1=O	TDP1 cell noCPT inconclusive, DT40 TDP1 CPT inconclusive
